The results in this text go back to the OligoGym collection.
Further: reference of the scale not given here.

For one assay, the target named is EFNB2. In words: pooled miR-30 sensor sort-seq; sequence = guide strand. As to conditions: shRNA.
ATAGGCTCTAAAACTATCGATT: the sensor-assay potency score (higher = more potent) is -0.56.
Same read-out and setting: the figure for TAATAGTGCATCTGTCTGCTTG is 0.293.
As to TAGAGGATCATAATTTCTGTGA, the sensor-assay potency score (higher = more potent) is -0.365.

A further assay concerns the target EGFLAM. The description is as above. As to conditions: shRNA.
As for TAAGCTGCTATGCTCACACGAT, the sensor-assay potency score (higher = more potent) was -0.515.
Same read-out and setting: the figure for ATCTCTGTAGAGCATAACCGTG is -1.58; for TGAATCACAACACAGTCACTGA it is -0.715; for TTGAGGTCCACTTCTTGTCGAA it is -0.198.
For the sequence TTCTTGTCGAAATCTGGCCTGA, the sensor-assay potency score (higher = more potent) was -0.665.
Still for that read-out and setting: the figure for TAGTCATTGACACAGAAGCTGT is -1.47; for ACACATTTGATCTTGATCCTGA it is 0.527; for TTGATGTGTGATCTCTGGCAGC it is -0.345.
Same read-out and setting: the figure for ATAACAATATCTTCTGAGCAGC is -1.01; for TAGAGCATAACCGTGTGCCAAC it is -1.37; for TTAGATATAGACATCTTCTTGC it is 0.604.
Same read-out and setting: the figure for TCTCTGTAGAGCATAACCGTGT is -0.368.

In a further assay the target is EGF. The description is as above. As to conditions: shRNA.
For the sequence TTGAGAATTGGCAAACAGCAAA, the sensor-assay potency score (higher = more potent) is -1.09.
On the same count and under the same terms, the figure for TAATGTGGACAGAACCTCCATC is -0.544; for TTGAGTAGGTGATTAGTCGTAG it is 0.0164.
On to TTCTCTGTTGTACTGAATCCAA, for which the sensor-assay potency score (higher = more potent) is -0.8.
TCTTCTGACACTCTAGTCTTGG: the sensor-assay potency score (higher = more potent) was -0.41.
For the sequence TATATTACATACTCTCTCTTGC, the sensor-assay potency score (higher = more potent) came to 0.906.
The same measure, in the same setting: as for TTAGATCAACTTCACCACCTGC, the figure is -0.392; as for TTGTCTTTCTAAATCCACCCAA, 0.0842.
Same read-out and setting: as for TACTGTAATGATTCCTTCCTGT, the figure is 0.571; as for TTGACCAAATAACTTCTTCATT, -1.32; as for AAACAAGTTGATGACATCGTTT, -0.985.
Sequence TTAGTGATTATTTTGGAACGTT came in with a sensor-assay potency score (higher = more potent) of 0.208.
For the sequence TTGCAAACAAATTATGCTGTGT, the sensor-assay potency score (higher = more potent) is 0.205.
In turn, TTACTTACAATCTTGTAACTGA gave a sensor-assay potency score (higher = more potent) of 0.581.
Same read-out and setting: as for TTCATTAACATCTTCACAGTAC, the figure is 0.809; as for TAAATCACTCCTTCCAATCAGA, -0.116; as for TTACATACTCTCTCTTGCCTTG, -0.0399.
On to TTCTGTAATGTTATCTTCTGAC, for which the sensor-assay potency score (higher = more potent) is -0.544.
Still for that read-out and setting: the figure for TATCGGGTGAGGAACAACCGCT is -0.49.
The same measure, in the same setting: as for TATCAGAACATAGTTTTCCATC, the figure is -1.09.
The same measure, in the same setting: the figure for TAAACCTTTCTACTGGATCAAC is -1.16; for TTAATTCTAACCATGTCCTTTC it is -0.226; for TAAATTTTGAAACTACTGGCAA it is -0.0191.
